Inconclusive results are not listed. Activity calls are given as the source filed them. Unless noted, calls follow the shape of the dose curve; as a rule, active = well fitted curve in the direction sought with a large enough effect; inconclusive = small, poorly fitted or top-dose-only effect, or another doubt; inactive = no such curve, though single readings can be large; an effect the other way counts as inactive or inconclusive.
Experiments:
[1] = target: ATP-dependent 6-phosphofructokinase (Trypanosoma brucei brucei) (UniProt O15648); experiment: qHTS Assay to Find Inhibitors of T. brucei phosphofructokinase: hit validation (AID 492961);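 also: luminescence reports ADP formed as PFK phosphorylates fructose-6-phosphate with ATP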
Method in brief: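 ADP-Glo luminescence read-out of ADP formed by 1.25 nM PFK from 0.1 mM ATP and 0.5 mM F6P (TEA pH 8.0, 45 min, RT). Compounds titrated; activity normalized to no-enzyme and full-enzyme controls.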

[2] = target: Ubiquitin carboxyl-terminal hydrolase 1 (Homo sapiens) (UniProt O94782); experiment: Inhibitors of USP1/UAF1: Pilot qHTS (AID 504865);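 also: rhodamine fluorescence freed from ubiquitin-rhodamine substrate followed over time; top concentration of the series differs between compounds; nearly all actives have a fitted effect of over 35% in size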
Method in brief: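 Deubiquitinase activity followed as kinetic rhodamine fluorescence release from 150 nM Ub-Rho. 1 nM USP1/UAF1 with compound, after 15 min room-temperature preincubation, in HEPES pH 7.8 buffer containing TCEP, EDTA, BSA and Tween-20.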

[3] = target: Luciferin 4-monooxygenase (Photinus pyralis) (UniProt P08659); experiment: Biochemical firefly luciferase enzyme assay for NPC (AID 624030);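 also: purified P. pyralis luciferase at 10 nM with luciferin and ATP substrate; nearly all actives have a fitted effect of over 70% in size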
Method in brief: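 Direct inhibition of firefly luciferase enzyme (10 nM final, 50 mM Tris Acetate) assessed by luminescence within 5 minutes. Percent activity scaled between DMSO and PTC124 positive control, with concentration-effect curves classified by fit quality and response.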

[4] = S16 Schwann cell PMP22 intronic element firefly luciferase assay (AID 624032); also: potency is read from the fitted curve at half-maximal effect; nearly all actives have a fitted effect of over 30% in size
Method in brief: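 Luciferase reporter of PMP22 intronic-element expression in stably transfected S16 rat Schwann cells, read by ONE-Glo luminescence after 24 h compound exposure at 37 C. Activity scaled between DMSO (0%) and positive-control PTC124; concentration-effect curves quality-classified.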

[5] = S16 Schwann cell PMP22 intronic element beta-lactamase assay (AID 624044; calls by dose curve; also: potency is read from the fitted curve at half-maximal effect; nearly all actives have a fitted effect of over 15% in size)
Method in brief: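 Rat S16 Schwann cells with beta-Lac driven by a PMP22 intronic element, compound-treated 24 h at 37 °C. LiveBLAzer FRET B/G read: 460 nm normalized to potassium clavulanate vs DMSO; 535 nm FRET as viability; concentration-effect curves classified.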

Furin (Homo sapiens) = Furin (Homo sapiens) (UniProt P09958); experiment: Furin counterscreen qHTS for Zika virus inhibitors (AID 1347149);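 also: purified recombinant full-length human furin enzyme at 5 nM; fluorescence gain from furin cutting a BOC-RVRR-AMC peptide substrate over 15 min; top concentration of the series differs between compounds; nearly all actives have a fitted effect of over 70% in size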
Method in brief: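 Fluorogenic cleavage of BOC-RVRR-AMC (2 microM final, Km ~15 µM) was monitored (ex 340, em 450 nm) at 37C after 15 min RT preincubation of 5 nM furin with compounds in HEPES pH 7.0 buffer with CaCl2 and Triton X-100. Percent inhibition was fitted to a 4-parameter Hill curve.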

[6] = test system: Zika virus NS2B-NS3 protease (unlinked); experiment: Optimization of GU AMC qHTS for Zika virus inhibitors: Unlinked NS2B-NS3 protease assay (AID 1347151); also: nearly all actives have a fitted effect of over 80% in size
Method in brief: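 Fluorescence gain (340/450 nm) over 15 min at room temperature, ~20% conversion, gave percent inhibition fitted to a 4-parameter Hill equation; enzyme was unlinked NS2B-NS3 (25 nM final), pH 8.0 Tris buffer.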

[7] = Vero cells viability qHTS for Zika virus inhibitors (AID 1347167)
Method in brief: (§1)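 Compounds were tested in concentration series on cells grown in DMEM containing 4% FBS. After 24 to 48 hours, cellular ATP was measured by luminescence with CellTiter Glo.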

[8] = HepG2 cells viability qHTS for Zika virus inhibitors (AID 1347168); also: potency is read from the fitted curve at half-maximal effect
Method in brief: as §1

[9] = Tertiary RLuc qRT-PCR qHTS assay for Zika virus inhibitors (AID 1347169); also: potency is read from the fitted curve at half-maximal effect; nearly all actives have a fitted effect of over 55% in size
Method in brief: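 Orthogonal cell-based readout: luminescence measured 1-1.5 hrs after adding live-cell Renilla substrate to Vero cells that had been infected with ZIKV-RLuc (MOI 1-2) post-compound, incubated 48-72 hrs at 37 degrees C.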

[10] = qHTS profiling for inhibitors of Plasmodium falciparum proliferation (AID 504749); also: potency is read from the fitted curve at half-maximal effect; nearly all actives have a fitted effect of over 60% in size; details: P. falciparum in erythrocytes, SYBR Green DNA, 72 h
Method in brief: (§2)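 Infected RBCs, 0.3% parasitemia/2.5% Hct final; cpd 72 h, 37 C, 5% CO2; lysis buffer with saponin/triton/SYBR Green I, o/n RT dark; FI 485/535; norm. to artemisinin (0.29 uM) and DMSO.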

3D7 = experiment: as above; details: P. falciparum in erythrocytes, SYBR Green DNA, 72 h; series mostly up to 28.7 µM
Method in brief: as §2

7G8 = experiment: as above; details: P. falciparum in erythrocytes, SYBR Green DNA, 72 h; series mostly up to 28.7 µM
Method in brief: as §2

AA1029 = experiment: as above; details: P. falciparum in erythrocytes, SYBR Green DNA, 72 h; series mostly up to 28.7 µM
Method in brief: as §2

AS120 = experiment: as above; details: P. falciparum in erythrocytes, SYBR Green DNA, 72 h; series mostly up to 28.7 µM
Method in brief: as §2

ATS189 = experiment: as above; details: P. falciparum in erythrocytes, SYBR Green DNA, 72 h; series mostly up to 28.7 µM
Method in brief: as §2

ATS95 = experiment: as above; details: P. falciparum in erythrocytes, SYBR Green DNA, 72 h; series mostly up to 28.7 µM
Method in brief: as §2

C2A = experiment: as above; details: P. falciparum in erythrocytes, SYBR Green DNA, 72 h; series mostly up to 28.7 µM
Method in brief: as §2

CP185 = experiment: as above; details: P. falciparum in erythrocytes, SYBR Green DNA, 72 h; series mostly up to 28.7 µM
Method in brief: as §2

CP191 = experiment: as above; details: P. falciparum in erythrocytes, SYBR Green DNA, 72 h; series mostly up to 28.7 µM
Method in brief: as §2

CP192 = experiment: as above; details: P. falciparum in erythrocytes, SYBR Green DNA, 72 h; series mostly up to 28.7 µM
Method in brief: as §2

CP194 = experiment: as above; details: P. falciparum in erythrocytes, SYBR Green DNA, 72 h; series mostly up to 28.7 µM
Method in brief: as §2

CP201 = experiment: as above; details: P. falciparum in erythrocytes, SYBR Green DNA, 72 h; series mostly up to 28.7 µM
Method in brief: as §2

CP203 = experiment: as above; details: P. falciparum in erythrocytes, SYBR Green DNA, 72 h; series mostly up to 28.7 µM
Method in brief: as §2

CP211 = experiment: as above; details: P. falciparum in erythrocytes, SYBR Green DNA, 72 h; series mostly up to 28.7 µM
Method in brief: as §2

CP215 = experiment: as above; details: P. falciparum in erythrocytes, SYBR Green DNA, 72 h; series mostly up to 28.7 µM
Method in brief: as §2

CP217 = experiment: as above; details: P. falciparum in erythrocytes, SYBR Green DNA, 72 h; series mostly up to 28.7 µM
Method in brief: as §2

CP237 = experiment: as above; details: P. falciparum in erythrocytes, SYBR Green DNA, 72 h; series mostly up to 28.7 µM
Method in brief: as §2

CP238 = experiment: as above; details: P. falciparum in erythrocytes, SYBR Green DNA, 72 h; series mostly up to 28.7 µM
Method in brief: as §2

CP247 = experiment: as above; details: P. falciparum in erythrocytes, SYBR Green DNA, 72 h; series mostly up to 28.7 µM
Method in brief: as §2

CP250 = experiment: as above; details: P. falciparum in erythrocytes, SYBR Green DNA, 72 h; series mostly up to 28.7 µM
Method in brief: as §2

CP252 = experiment: as above; details: P. falciparum in erythrocytes, SYBR Green DNA, 72 h; series mostly up to 28.7 µM
Method in brief: as §2

CP256 = experiment: as above; details: P. falciparum in erythrocytes, SYBR Green DNA, 72 h; series mostly up to 28.7 µM
Method in brief: as §2

CP260 = experiment: as above; details: P. falciparum in erythrocytes, SYBR Green DNA, 72 h; series mostly up to 28.7 µM
Method in brief: as §2

Measured: Potency

Ubiquitin carboxyl-terminal hydrolase 1 (Homo sapiens), sequence (O94782 whole entry, looked up): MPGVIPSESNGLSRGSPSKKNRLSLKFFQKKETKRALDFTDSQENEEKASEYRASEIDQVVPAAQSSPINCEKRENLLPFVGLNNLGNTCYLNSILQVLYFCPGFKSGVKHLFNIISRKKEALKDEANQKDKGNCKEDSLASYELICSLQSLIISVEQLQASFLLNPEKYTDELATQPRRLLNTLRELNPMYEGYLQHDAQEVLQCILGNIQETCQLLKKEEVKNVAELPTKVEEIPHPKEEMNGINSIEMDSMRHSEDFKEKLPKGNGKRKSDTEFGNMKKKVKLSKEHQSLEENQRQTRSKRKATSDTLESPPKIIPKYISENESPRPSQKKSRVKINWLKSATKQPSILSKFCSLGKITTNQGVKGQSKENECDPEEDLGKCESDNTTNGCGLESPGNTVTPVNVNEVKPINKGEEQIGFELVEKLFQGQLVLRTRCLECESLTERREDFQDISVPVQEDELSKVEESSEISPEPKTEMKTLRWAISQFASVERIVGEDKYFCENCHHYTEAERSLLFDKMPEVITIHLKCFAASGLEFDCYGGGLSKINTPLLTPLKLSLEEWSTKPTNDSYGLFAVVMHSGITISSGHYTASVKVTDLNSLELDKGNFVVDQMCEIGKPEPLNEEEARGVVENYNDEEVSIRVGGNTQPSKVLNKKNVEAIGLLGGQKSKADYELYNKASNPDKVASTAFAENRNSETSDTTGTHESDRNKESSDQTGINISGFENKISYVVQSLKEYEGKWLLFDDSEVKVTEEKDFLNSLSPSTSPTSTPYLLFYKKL
Luciferin 4-monooxygenase (Photinus pyralis), sequence (P08659 whole entry, looked up): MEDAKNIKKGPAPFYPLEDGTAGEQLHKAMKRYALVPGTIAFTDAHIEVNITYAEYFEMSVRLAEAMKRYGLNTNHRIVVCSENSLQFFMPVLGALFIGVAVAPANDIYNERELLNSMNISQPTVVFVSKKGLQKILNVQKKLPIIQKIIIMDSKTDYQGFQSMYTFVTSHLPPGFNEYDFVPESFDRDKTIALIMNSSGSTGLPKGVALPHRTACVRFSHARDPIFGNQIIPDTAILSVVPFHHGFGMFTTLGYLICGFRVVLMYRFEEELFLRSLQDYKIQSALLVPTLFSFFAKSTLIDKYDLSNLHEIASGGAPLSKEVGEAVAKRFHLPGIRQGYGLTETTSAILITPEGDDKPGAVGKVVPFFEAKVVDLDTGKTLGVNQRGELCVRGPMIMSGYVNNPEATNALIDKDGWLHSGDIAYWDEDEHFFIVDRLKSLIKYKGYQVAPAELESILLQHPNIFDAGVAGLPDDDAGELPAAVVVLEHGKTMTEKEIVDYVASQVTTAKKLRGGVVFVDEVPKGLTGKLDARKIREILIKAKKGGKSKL
Furin (Homo sapiens), sequence (P09958 whole entry, looked up): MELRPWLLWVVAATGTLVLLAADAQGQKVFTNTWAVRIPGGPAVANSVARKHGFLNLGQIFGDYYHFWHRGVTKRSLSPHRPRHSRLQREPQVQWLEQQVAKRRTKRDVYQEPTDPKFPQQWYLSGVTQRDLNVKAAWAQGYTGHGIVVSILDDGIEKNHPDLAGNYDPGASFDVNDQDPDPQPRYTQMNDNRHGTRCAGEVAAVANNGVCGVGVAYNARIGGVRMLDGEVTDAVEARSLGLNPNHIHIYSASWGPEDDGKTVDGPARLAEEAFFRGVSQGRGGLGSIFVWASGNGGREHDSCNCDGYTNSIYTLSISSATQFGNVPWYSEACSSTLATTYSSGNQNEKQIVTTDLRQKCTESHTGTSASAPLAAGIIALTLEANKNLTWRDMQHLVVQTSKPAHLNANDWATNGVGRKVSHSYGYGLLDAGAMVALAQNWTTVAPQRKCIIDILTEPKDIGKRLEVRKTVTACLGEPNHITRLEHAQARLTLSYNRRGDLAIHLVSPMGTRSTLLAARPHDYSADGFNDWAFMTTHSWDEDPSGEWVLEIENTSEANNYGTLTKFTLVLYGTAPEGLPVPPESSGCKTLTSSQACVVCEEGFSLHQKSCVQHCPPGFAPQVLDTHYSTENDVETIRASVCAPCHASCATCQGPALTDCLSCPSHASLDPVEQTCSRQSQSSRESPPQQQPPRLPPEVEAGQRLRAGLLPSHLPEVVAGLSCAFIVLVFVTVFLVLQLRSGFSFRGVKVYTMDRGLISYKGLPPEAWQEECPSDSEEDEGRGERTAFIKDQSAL
ATP-dependent 6-phosphofructokinase (Trypanosoma brucei brucei), sequence (O15648 whole entry, looked up): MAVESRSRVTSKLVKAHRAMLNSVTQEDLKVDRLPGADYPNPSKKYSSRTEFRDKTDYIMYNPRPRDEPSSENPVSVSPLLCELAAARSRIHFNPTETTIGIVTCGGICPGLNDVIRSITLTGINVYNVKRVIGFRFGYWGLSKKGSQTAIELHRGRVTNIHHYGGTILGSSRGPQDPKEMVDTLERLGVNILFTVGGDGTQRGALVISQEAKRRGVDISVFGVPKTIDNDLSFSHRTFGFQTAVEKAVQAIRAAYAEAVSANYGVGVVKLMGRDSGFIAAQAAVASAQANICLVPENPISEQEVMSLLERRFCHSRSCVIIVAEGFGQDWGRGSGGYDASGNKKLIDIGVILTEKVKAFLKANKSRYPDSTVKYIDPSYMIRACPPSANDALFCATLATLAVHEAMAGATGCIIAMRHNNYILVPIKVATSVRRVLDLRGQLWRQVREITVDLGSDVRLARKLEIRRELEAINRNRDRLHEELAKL

CC(C)C[C@@H](NC(=O)[C@H](Cc1ccccc1)NC(=O)c1cnccn1)B(O)O
inactive: [1] | [2] | [3] | Furin (Homo sapiens) | [6] | [7]
active: [4] 3.6 nM | [5] 12.6 nM | [8] 42.6 nM | [9] 26.9 nM | [10]; parasite line A 89.1 nM | [10]; parasite line B 63.1 nM | 3D7 126 nM | 7G8 31.6 nM | AA1029 70.8 nM | AS120 100 nM | ATS189 112 nM | ATS95 56.2 nM | C2A 126 nM | CP185 112 nM | CP191 89.1 nM | CP192 151 nM | CP194 426 nM | CP201 601 nM | CP203 169 nM | CP211 757 nM | CP215 536 nM | CP217 126 nM | CP237 79.4 nM | CP238 112 nM | CP247 126 nM | CP250 100 nM | CP252 89.1 nM | CP256 126 nM | CP260 112 nM

— PubChem BioAssay (NCATS)
